Screening results from PubChem BioAssay.
Most compounds without a hit are left out; they make up all but 21% or so of the library.
ClpP mod = qHTS Assay for Activators of ClpP; Potency, µM (top dose mostly 57.5 µM); hit rate 1.9% among 340,000; ATP-dependent Clp protease proteolytic subunit (Bacillus subtilis (strain 168)), P80244; AID 651965, 2013; purified B. subtilis ClpP, FRET peptide cleavage, 20 min; active = well fitted falling curve with a large enough effect; inconclusive = small, poorly fitted or top-dose-only effect; inactive = no such curve, though single readings can be large or run the other way; note: the source files actives as falling curves though it sought activators and does not explain the sign; nearly all actives have a fitted effect of over 65% in size
Target sequence (P80244 whole entry, looked up): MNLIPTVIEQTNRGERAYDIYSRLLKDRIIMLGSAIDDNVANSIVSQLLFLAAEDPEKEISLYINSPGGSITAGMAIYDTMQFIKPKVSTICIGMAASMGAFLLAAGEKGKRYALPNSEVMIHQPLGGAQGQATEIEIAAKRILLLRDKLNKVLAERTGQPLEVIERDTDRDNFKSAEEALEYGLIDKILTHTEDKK
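Buffer: 100 mM Tris/HCl pH8, 100 mM KCl, 0.05% low protease BSA, 2.5% glycerol, 0.01% Tween-20. ClpP 10 microg/mL final; 20 min RT; delta FRET normalized to ADEP and DMSO controls.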
D3 antag = antagonists of human D3 dopamine receptor. D3R cells, DiscoveRx beta-arrestin luminescence, antagonist mode; hits give low values. hit rate 2.5% among 360,000. max response, negative = inhibition, %. P35462; in the data active = max response below about -50%; inconclusive = no clear call, values can overlap the other calls
Target sequence (P35462 whole entry, looked up): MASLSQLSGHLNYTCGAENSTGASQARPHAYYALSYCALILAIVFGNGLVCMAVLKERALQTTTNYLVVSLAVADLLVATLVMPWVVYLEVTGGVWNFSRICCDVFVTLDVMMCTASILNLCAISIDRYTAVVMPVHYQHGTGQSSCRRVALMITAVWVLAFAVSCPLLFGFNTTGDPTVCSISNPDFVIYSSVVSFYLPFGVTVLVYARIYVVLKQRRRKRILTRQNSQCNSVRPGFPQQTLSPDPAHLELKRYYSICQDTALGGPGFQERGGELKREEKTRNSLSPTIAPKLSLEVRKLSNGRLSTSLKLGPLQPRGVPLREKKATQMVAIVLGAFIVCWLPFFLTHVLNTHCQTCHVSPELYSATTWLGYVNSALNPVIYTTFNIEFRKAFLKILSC
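Cells expressing the human receptor were seeded at 1500 cells/well, incubated overnight at 37 degrees C in 5% CO2, then exposed to library compounds with dopamine controls for 90 minutes at 37 degrees C before luminescent detection.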
DT40 TDP1 CPT = growth inhibition of DT40 Tdp1-/-;hTDP1 cells with camptothecin (screen for TDP1 inhibitors). chicken DT40 Tdp1-/-;hTDP1 cells + 20 nM CPT, ATP luminescence, 48 h. Potency, µM (top dose mostly 46.2 µM), actives largely listed as inhibitors. hit rate 12% among 420,000. AID 686979; note: nearly all actives have a fitted effect of over 55% in size
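Chicken DT40 Tdp1-/- cells stably complemented with human TDP1 were seeded at 400 cells/well in medium containing 20 nM camptothecin, exposed to pin-transferred compounds, and grown at 37 °C for at least 48 hr. Viability was read as ATP luminescence.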
IL1B secr inh = blocks inflammasome-driven IL-1 beta release | activity change, % at 57.5 µM | hit rate 4.7% among 360,000 | AID 743279 | THP-1 LPS/ATP IL-1B secretion, AlphaLISA, 16 h; hits give low values; in the data active = activity change below about -50%; inconclusive = mostly about -30% to -49%
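Secreted IL-1B measured by AlphaLISA bead assay after 16 h compound exposure of THP-1 cells; compounds (final up to 57.5 uM) added 1 h before LPS (250 ng/mL) and ATP (1.25 mM) stimulation; lower signal means less secretion.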
TDP1 cell noCPT = qHTS for Inhibitors of human tyrosyl-DNA phosphodiesterase 1 (TDP1): qHTS in cells in absence of CPT; DT40 Tdp1-/- hTDP1 cells, no CPT, ATP luminescence, 48 h; Potency, µM (highest dose often 46.2 µM), usual class: inhibitors; hit rate 15% among 420,000; AID 686978, 2013; note: nearly all actives have a fitted effect of over 55% in size
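A cellular qHTS used chicken DT40 cells lacking endogenous Tdp1 but carrying stably transfected human TDP1. Compounds were applied without camptothecin, and cell growth kinetics were judged by ATP-dependent luminescence after ≥48 hr.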
DRD3 agonist = D3 dopamine receptor (human) agonism. max activation, %. AID 652048. D3R DiscoveRx beta-arrestin cells, luminescence, 90 min. hit rate 0.58% among 410,000. P35462; in the data active = max activation above about 30%
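Agonist-mode cell screen: cells plated at 1500/well and incubated overnight at 37 °C, then exposed to library compounds for 90 min at 37 °C. Detection reagent was added for 30–60 min at room temperature, and luminescence was read.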
Numbers stand for hits. Unless noted, calls come from the whole dose curve; as a rule, active = well fitted inhibition curve with a large enough effect; inconclusive = small, poorly fitted or top-dose-only effect; inactive = flat fitted curve, though single readings scatter.

Results for COC(=O)c1sc(SC)c(-c2ccon2)c1C ?
ClpP mod: inactive; D3 antag: inactive; DT40 TDP1 CPT: inactive; IL1B secr inh: inactive; TDP1 cell noCPT: inactive; DRD3 agonist: inactive

How did CN(C)c1ccc(NC(=O)c2cccc(C(=O)Nc3ccc(N(C)C)cc3)n2)cc1 do in these assays?
ClpP mod: inactive; D3 antag: inconclusive; DT40 TDP1 CPT: 9.2µM; IL1B secr inh: -55.9; TDP1 cell noCPT: 6.51µM; DRD3 agonist: inactive

What do the screens show for `CC(=O)CCc1ccc(OCCCCN2CCC(Cc3ccccc3)CC2)cc1`?
D3 antag: inconclusive; DT40 TDP1 CPT: inactive; IL1B secr inh: inactive; TDP1 cell noCPT: inactive; DRD3 agonist: inactive

Results for Nc1nc(SCc2ccc(Cl)cc2Cl)c2ncn(C3OC(CO)C(O)C3O)c2n1 (configuration not stated) ?
D3 antag: inactive; DT40 TDP1 CPT: inactive; IL1B secr inh: inactive; TDP1 cell noCPT: inactive; DRD3 agonist: inactive

Results for Cc1ccc(S(=O)(=O)N(C)CC(=O)NCCCn2ccnc2)cc1 ?
D3 antag: inactive; DT40 TDP1 CPT: inactive; IL1B secr inh: inactive; TDP1 cell noCPT: inactive; DRD3 agonist: inactive

Results for COc1ccc(CNc2ccncc2)c(OC)c1OC ?
D3 antag: inactive; DT40 TDP1 CPT: inconclusive; IL1B secr inh: inactive; TDP1 cell noCPT: inactive; DRD3 agonist: inactive

Results for COC(=O)c1c(C)sc(-c2c(-c3ccc4c(c3)OCCO4)[nH]c3c2c(=O)n(C)c(=O)n3C)c1O ?
ClpP mod: inactive; DT40 TDP1 CPT: inactive; TDP1 cell noCPT: inactive; DRD3 agonist: inactive

How did CCN(CC)CCN(C(=O)c1ccc(C(=O)c2ccccc2)cc1)c1nc2ccc(OC)cc2s1 do in these assays?
ClpP mod: inactive; D3 antag: inactive; DT40 TDP1 CPT: inactive; IL1B secr inh: inconclusive; TDP1 cell noCPT: inactive; DRD3 agonist: inactive

How did COc1ccc(/C=C2\SC(=S)N(CCCC(=O)N3CCCCC3CCO)C2=O)cc1 (configuration not stated) do in these assays?
ClpP mod: inactive; D3 antag: inactive; DT40 TDP1 CPT: inconclusive; IL1B secr inh: inactive; TDP1 cell noCPT: inconclusive; DRD3 agonist: inactive

What do the screens show for `CC(=O)c1ccc(NC(=O)NCCc2c[nH]c3ccccc23)cc1`?
ClpP mod: inactive; DT40 TDP1 CPT: inconclusive; TDP1 cell noCPT: inconclusive; DRD3 agonist: inactive

How did COC(=O)c1c(-n2c(C)cc(C=O)c2C)sc2c1CCCC2 do in these assays?
ClpP mod: inactive; D3 antag: inactive; DT40 TDP1 CPT: inconclusive; IL1B secr inh: -63; TDP1 cell noCPT: 22µM; DRD3 agonist: inactive

How did O=C(Cn1ncc2c(=O)oc3ccccc3c21)NCc1cccnc1 do in these assays?
D3 antag: inactive; DT40 TDP1 CPT: 1.3µM; IL1B secr inh: inactive; TDP1 cell noCPT: 9.2µM; DRD3 agonist: inactive

What do the screens show for `CC(C)N(CC(=O)Nc1ccc(Cl)cc1C(F)(F)F)C(=O)CCl`?
D3 antag: inactive; DT40 TDP1 CPT: 20.6µM; IL1B secr inh: -115.5; TDP1 cell noCPT: 6.51µM; DRD3 agonist: inactive

Results for COc1cc(NC(=O)C2CCCN2C(=O)C2CCC(C)CC2)cc(OC)c1OC (configuration not stated) ?
ClpP mod: inactive; D3 antag: inactive; DT40 TDP1 CPT: inconclusive; IL1B secr inh: inactive; TDP1 cell noCPT: inconclusive; DRD3 agonist: inactive

Results for CC(=O)Nc1nc(C)c(-c2nc3ccc([N+](=O)[O-])cc3[nH]2)s1 ?
ClpP mod: inactive; D3 antag: inactive; DT40 TDP1 CPT: inactive; IL1B secr inh: inactive; TDP1 cell noCPT: inactive; DRD3 agonist: inactive

Results for CC(=O)Nc1cccc(C(=O)OCc2csc(CC(=O)Nc3ccccc3C)n2)c1 ?
ClpP mod: inactive; D3 antag: inactive; DT40 TDP1 CPT: inactive; IL1B secr inh: inactive; TDP1 cell noCPT: inactive; DRD3 agonist: inactive

Results for Brc1ccccc1OCCCCn1cnc2ccccc21 ?
D3 antag: inactive; DT40 TDP1 CPT: 4.1µM; IL1B secr inh: -84; TDP1 cell noCPT: 10µM; DRD3 agonist: inactive

What do the screens show for `CCN1CCN(c2ccc(S(=O)(=O)N3CCCCC3)cc2NC(=O)c2cccc(C(F)(F)F)c2)CC1`?
ClpP mod: inactive; D3 antag: inactive; DT40 TDP1 CPT: inconclusive; IL1B secr inh: -72; TDP1 cell noCPT: 18µM; DRD3 agonist: inactive

What do the screens show for `O=C(Nc1ccc(N2C(=O)CCC2=O)cc1Cl)c1cccs1`?
D3 antag: inactive; DT40 TDP1 CPT: inactive; IL1B secr inh: inactive; TDP1 cell noCPT: inactive; DRD3 agonist: inactive

Results for CCCCc1ccc(NC(=O)C(=O)NCCN2CCN(Cc3ccc([N+](=O)[O-])cc3)CC2)cc1 ?
ClpP mod: inactive; D3 antag: inactive; DT40 TDP1 CPT: 3.26µM; IL1B secr inh: inactive; TDP1 cell noCPT: 0.731µM; DRD3 agonist: inactive

Results for CCc1nc2c(OCC(=O)c3ccc(Cl)cc3Cl)cccn2c1N(C=O)Cc1ccccc1 ?
ClpP mod: inactive; D3 antag: inactive; DT40 TDP1 CPT: 21µM; IL1B secr inh: inactive; TDP1 cell noCPT: inconclusive; DRD3 agonist: inactive

Results for Cc1cccc(Cc2cnc(NC(=O)c3ccc(C)o3)s2)c1 ?
ClpP mod: inactive; D3 antag: inactive; DT40 TDP1 CPT: inconclusive; IL1B secr inh: inactive; TDP1 cell noCPT: inconclusive; DRD3 agonist: inactive

Results for COCCNCCCOc1ccc(Cl)cc1Br ?
ClpP mod: inactive; D3 antag: -78.2; DT40 TDP1 CPT: inconclusive; IL1B secr inh: inconclusive; TDP1 cell noCPT: 16.4µM; DRD3 agonist: inactive

What do the screens show for `CCCCNS(=O)(=O)c1ccc2nc(SCC(N)=O)[nH]c2c1`?
ClpP mod: inactive; D3 antag: inactive; DT40 TDP1 CPT: inactive; IL1B secr inh: inactive; TDP1 cell noCPT: inconclusive; DRD3 agonist: inactive

What do the screens show for `CCN(CC)CCN(C(=O)c1cc2c(ccc3ccccc32)oc1=O)c1nc2cc3c(cc2s1)OCCO3`?
ClpP mod: inactive; D3 antag: inactive; DT40 TDP1 CPT: 18µM; IL1B secr inh: -61; TDP1 cell noCPT: 21µM; DRD3 agonist: inactive

What do the screens show for `Cc1ccc(NCC(=O)c2ccc([N+](=O)[O-])cc2)cc1`?
ClpP mod: inactive; D3 antag: inactive; DT40 TDP1 CPT: inconclusive; IL1B secr inh: inactive; TDP1 cell noCPT: inconclusive; DRD3 agonist: inactive

How did C=CCNc1oc(-c2cccc3ccccc23)nc1C#N do in these assays?
ClpP mod: 3.16µM; D3 antag: inactive; DT40 TDP1 CPT: inactive; IL1B secr inh: inactive; TDP1 cell noCPT: inactive; DRD3 agonist: inactive
